The results in this text go back to PubChem BioAssay (NCI).

This is part of a sample that, as a whole, favours compounds with a hit. Of some 83,000 tested, about 20% had one in any assay.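 Cell lines were cultured in 96-well plates, exposed to a single compound concentration, and assessed for percent growth 48 hours later.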 Values without a mark were called inactive. The source made the active and inactive calls. Rule for the calls: active = growth percent below 10; inactive = the rest.

Some test systems named below: DU-145 prostate; K-562 leukemia; MALME-3M melanoma; MDA-MB-231 breast; RXF 393 renal; SF-268 CNS; SF-295 CNS; UACC-257 melanoma; M14 melanoma; HCT-15 colon; HT29 colon; SNB-75 CNS; SNB-19 CNS; U251 CNS; PC-3 prostate; SK-MEL-5 melanoma; UACC-62 melanoma; LOX IMVI melanoma; SK-MEL-28 melanoma.
What all share (assay): NCI-60 one-dose screen, 48 h (100 = growth as untreated, 0 = no growth, -100 = all killed)
Holding throughout (details): 10 µM unless noted

Regarding `CS(CCCCN=C=S)=NC(=O)c1c(F)c(F)c(F)c(F)c1F` (configuration not stated), the growth in the test with DU-145 prostate is 41.4%; in the test on K-562 leukemia it was 22.5%; in the test with MALME-3M melanoma it was 44.8%; with MDA-MB-231 breast it was 67.9%; in the test on RXF 393 renal it was 41.9%; in the test on SF-268 CNS it was 86.8%. The growth in the test on SF-295 CNS was 102%; with UACC-257 melanoma it was 61.5%; with M14 melanoma it was 62.8%; in the test with HCT-15 colon, 37.3%; in the test on HT29 colon it was 57.6%; in the test with SNB-75 CNS, 74.3%. In addition, the growth in the test on SNB-19 CNS was 91.9%; in the test on U251 CNS, 80.3%; in the test on PC-3 prostate, 95.8%; in the test on SK-MEL-5 melanoma, 96.1%; in the test with UACC-62 melanoma it was 51.9%; with LOX IMVI melanoma, 28.3%. Also, the growth in the test with SK-MEL-28 melanoma was 85.9%.

For the compound `O=C([C@@H](COCc1ccccc1)N1C(=O)[C@@H](N2C(=O)OC[C@@H]2c2ccccc2)[C@H]1/C=C/c1ccccc1)N1CCC(CCN2CCCCC2)CC1`, the growth in the test on DU-145 prostate is 100%; in the test on K-562 leukemia it was 55.8%; with MALME-3M melanoma, -22.3% (active); in the test on MDA-MB-231 breast it was 72.6%; with RXF 393 renal, 88.7%; in the test with SF-268 CNS, 77.2%. In addition, the growth in the test on SF-295 CNS was 102%; with UACC-257 melanoma, 64.1%; with M14 melanoma, 97.8%; in the test with HCT-15 colon, 89.2%; with HT29 colon, 45.5%; in the test with SNB-75 CNS it was 90.9%. The growth in the test on SNB-19 CNS is 95.1%; in the test on U251 CNS, 71.5%; with PC-3 prostate, 67.5%; in the test on SK-MEL-5 melanoma it was 81.6%; with UACC-62 melanoma, 95.5%; with LOX IMVI melanoma, 82.1%. The growth in the test with SK-MEL-28 melanoma is 73.2%.

Turning to `O=C(CO[N+](=O)[O-])Nc1ccc(C(=O)/C=C/c2ccc3c(c2)OCO3)cc1`, the growth in the test with DU-145 prostate was 96.7%; with K-562 leukemia, 59.1%; in the test with MALME-3M melanoma, 116%; with MDA-MB-231 breast it was 87.4%; in the test with RXF 393 renal, 107%; with SF-268 CNS, 82.4%. Besides, the growth in the test on SF-295 CNS was 74.6%; in the test with UACC-257 melanoma it was 92.9%; in the test with M14 melanoma it was 81.8%; in the test with HCT-15 colon, 76.7%; in the test with HT29 colon, 30.1%; in the test with SNB-75 CNS, 86.3%. Also, the growth was 104% in the test on SNB-19 CNS; 57.3% in the test on U251 CNS; 61.4% in the test on PC-3 prostate; 90.8% in the test on SK-MEL-5 melanoma; 96% in the test with UACC-62 melanoma; 21.5% in the test with LOX IMVI melanoma. In the test on SK-MEL-28 melanoma, the growth is 104%.

Consider `Cc1cc(OCc2ccc(C(F)(F)F)cc2)c2c(c1)C(=O)C=C(NCCN1CCCC1)C2=O`, for which the growth in the test on DU-145 prostate was 76.2%; in the test with K-562 leukemia, -8.28% (active); in the test with MALME-3M melanoma it was -45.4% (active); with MDA-MB-231 breast, 74.7%; with RXF 393 renal, 53.6%; with SF-268 CNS, 69%. The growth was 64.1% in the test on SF-295 CNS; -92.4% (active) with UACC-257 melanoma; -84.9% (active) with M14 melanoma; 31.2% in the test on HCT-15 colon; 9.81% (active) in the test with HT29 colon; 76.4% in the test with SNB-75 CNS. Also, the growth was 79.8% in the test with SNB-19 CNS; 22.3% in the test with U251 CNS; 66% in the test with PC-3 prostate; -35.7% (active) with SK-MEL-5 melanoma; 86.8% in the test on UACC-62 melanoma; -52.9% (active) in the test on LOX IMVI melanoma. Also, the growth in the test on SK-MEL-28 melanoma was -84.1% (active).

For the compound `O=C(CN1CCN(c2cc3c(cc2F)c(=O)c(C(=O)O)cn3C2CC2)CC1)Nc1nc(-c2ccccc2)cs1`, the growth in the test with DU-145 prostate was 79.7%; with K-562 leukemia, 64.5%; in the test on MALME-3M melanoma, 89.8%; with MDA-MB-231 breast it was 95.5%; in the test with RXF 393 renal it was 78.2%; in the test with SF-268 CNS it was 83.9%. For the same compound, the growth in the test on SF-295 CNS is 69.9%; in the test on UACC-257 melanoma it was 65.2%; with M14 melanoma, 76%; in the test with HCT-15 colon, 82.4%; in the test with HT29 colon, 72.7%; in the test on SNB-75 CNS it was 69.6%. Moreover, the growth with SNB-19 CNS was 86.8%; in the test on U251 CNS, 43.8%; in the test on PC-3 prostate it was 64.7%; in the test with SK-MEL-5 melanoma, 78.9%; in the test on UACC-62 melanoma, 78.8%; with LOX IMVI melanoma, 36.5%. Further, in the test on SK-MEL-28 melanoma, the growth is 87.5%.

Take `CCOC(=O)c1ccc2c(c1)nc(/C=C/c1ccc(Cl)cc1)n2-c1cc(C(C)(C)C)[nH]n1`: the growth was 74.1% in the test on DU-145 prostate; 19.1% in the test on K-562 leukemia; 61.2% in the test with MALME-3M melanoma; 52.5% in the test on MDA-MB-231 breast; 21.3% in the test on RXF 393 renal; 54.6% in the test with SF-268 CNS. In addition, the growth was 56.2% with SF-295 CNS; 67% with UACC-257 melanoma; 83.4% in the test on M14 melanoma; 35.6% in the test with HCT-15 colon; 57.7% with HT29 colon; 0.573% (active) with SNB-75 CNS. Further, the growth in the test on SNB-19 CNS is 77.6%; in the test with U251 CNS it was 50.5%; in the test on PC-3 prostate, 62.1%; in the test with SK-MEL-5 melanoma it was 62.1%; in the test on UACC-62 melanoma, 19.1%; with LOX IMVI melanoma, 39.9%. For the same compound, in the test on SK-MEL-28 melanoma, the growth was 47.3%.

For the compound `CC(=O)C1=C(O)C=C2Oc3c(C(=O)/C=C/c4c(Cl)cccc4Cl)c(O)c(C)c(O)c3[C@]2(C)C1=O`, the growth in the test with DU-145 prostate is 6.3% (active); in the test with K-562 leukemia, -26.7% (active); in the test on MALME-3M melanoma, -67.7% (active); in the test with MDA-MB-231 breast, -63.4% (active); in the test on RXF 393 renal it was -48.9% (active); in the test with SF-268 CNS, -20.4% (active). Further, the growth in the test on SF-295 CNS is -37% (active); in the test with UACC-257 melanoma, -37% (active); with M14 melanoma, -10.9% (active); in the test with HCT-15 colon, -50.4% (active); with HT29 colon, -18.5% (active); with SNB-75 CNS, -22.3% (active). Also, the growth is -23.7% (active) in the test on SNB-19 CNS; -33% (active) in the test with U251 CNS; -3.69% (active) with PC-3 prostate; -86.3% (active) with SK-MEL-5 melanoma; -69.7% (active) with UACC-62 melanoma; -51.9% (active) in the test on LOX IMVI melanoma. Also, the growth in the test on SK-MEL-28 melanoma was -60.1% (active).

For `O=C(O)c1c([N+](=O)[O-])cnc2ccccc12`, the growth in the test with DU-145 prostate was 116%; in the test on K-562 leukemia, 112%; with MALME-3M melanoma it was 88.4%; in the test with MDA-MB-231 breast it was 107%; in the test with RXF 393 renal, 110%; in the test on SF-268 CNS, 104%. Moreover, the growth was 102% in the test on SF-295 CNS; 97.1% in the test with UACC-257 melanoma; 93.5% with M14 melanoma; 109% with HCT-15 colon; 107% with HT29 colon; 88.4% in the test with SNB-75 CNS. Besides, the growth was 91% in the test on SNB-19 CNS; 106% in the test on U251 CNS; 104% with PC-3 prostate; 97.4% in the test on SK-MEL-5 melanoma; 99.4% in the test with UACC-62 melanoma; 97.6% in the test with LOX IMVI melanoma. Further, the growth in the test on SK-MEL-28 melanoma is 125%.
